Results as given in PubChem BioAssay.
A number with no mark means an inactive call. Active and inactive are the calls of the source. Rule as the data show it, unless noted: active = inhibition above about 28%; inactive = the rest.

Experiments:
[1] = StAR promoter reporter inhibitors, counter-screen for LRH-1 inverse agonist project, cell-based, luminescence, high throughput (AID 651611); conditions: StAR promoter luciferase reporter counterscreen, at 3.6 µM, hits give high values
[2] = molecular target: Nuclear receptor subfamily 5 group A member 2 (Homo sapiens) (UniProt O00482); assay: LRH-1 (NR5A2) inverse agonists, retest, confirmation, cell-based, luminescence (AID 651613; in the data active = inhibition above about 42%;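 also: HEK293T cells co-transfected with LRH-1 and StAR promoter luciferase reporter; 0% = vehicle wells and 100% = parental cells lacking receptor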); conditions: cell-based LRH-1 luciferase reporter, inverse agonism; at 3.6 µM; hits give high values
Sequence of Nuclear receptor subfamily 5 group A member 2 (Homo sapiens) (O00482 whole entry, looked up): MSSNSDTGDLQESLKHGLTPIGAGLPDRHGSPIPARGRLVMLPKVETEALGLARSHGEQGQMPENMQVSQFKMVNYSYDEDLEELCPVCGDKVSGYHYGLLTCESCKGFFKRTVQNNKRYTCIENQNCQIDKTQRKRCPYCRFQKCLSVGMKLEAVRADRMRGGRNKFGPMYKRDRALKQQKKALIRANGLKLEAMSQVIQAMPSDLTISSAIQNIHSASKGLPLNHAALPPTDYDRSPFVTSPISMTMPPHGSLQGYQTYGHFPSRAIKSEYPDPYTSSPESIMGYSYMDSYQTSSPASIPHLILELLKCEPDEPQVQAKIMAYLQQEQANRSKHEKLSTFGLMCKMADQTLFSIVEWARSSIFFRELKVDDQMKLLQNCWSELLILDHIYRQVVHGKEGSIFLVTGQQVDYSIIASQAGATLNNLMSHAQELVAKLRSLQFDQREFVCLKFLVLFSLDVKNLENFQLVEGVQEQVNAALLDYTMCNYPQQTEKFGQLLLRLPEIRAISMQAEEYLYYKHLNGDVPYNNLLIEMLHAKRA

[3] = molecular target: Steroidogenic factor 1 (Homo sapiens) (UniProt Q13285); assay: SF1 (NR5A1) inverse agonists, counter-screen for LRH-1 inverse agonist project, cell-based, luminescence, high throughput (AID 651614; in the data active = inhibition above about 44%;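 also: cells cotransfected with StAR promoter reporter and SF1 expression vector; 0% = vehicle on cells with receptor and 100% = vehicle on cells lacking receptor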); conditions: cell-based SF1 luciferase reporter, at 3.6 µM, hits give high values
Sequence of Steroidogenic factor 1 (Homo sapiens) (Q13285 whole entry, looked up, the tested form may be a part): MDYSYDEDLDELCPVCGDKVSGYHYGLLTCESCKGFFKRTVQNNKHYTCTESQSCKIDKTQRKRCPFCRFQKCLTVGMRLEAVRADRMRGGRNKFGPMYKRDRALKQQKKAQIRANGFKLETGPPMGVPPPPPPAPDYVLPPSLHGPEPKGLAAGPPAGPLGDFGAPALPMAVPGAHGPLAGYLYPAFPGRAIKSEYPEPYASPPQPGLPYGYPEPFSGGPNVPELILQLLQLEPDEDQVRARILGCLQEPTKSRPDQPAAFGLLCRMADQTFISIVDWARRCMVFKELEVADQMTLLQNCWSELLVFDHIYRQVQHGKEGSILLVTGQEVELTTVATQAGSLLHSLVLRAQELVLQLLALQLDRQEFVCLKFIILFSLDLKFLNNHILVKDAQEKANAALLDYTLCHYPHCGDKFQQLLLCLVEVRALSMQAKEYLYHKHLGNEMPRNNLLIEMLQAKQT

[4] = VP16 transactivation reporter inhibitors, counter-screen for LRH-1 inverse agonist project, cell-based, luminescence, high throughput (AID 651615; in the data active = inhibition above about 33%); conditions: Gal4-VP16 luciferase reporter cells, at 3.6 µM, hits give high values

Compound	inhibition [1]	inhibition [2]	inhibition [3]	inhibition [4]
Cc1ccc(Cl)cc1NC(=O)COC(=O)CC(C)(C)C	28.3% (active)	62.4% (active)	60.2% (active)	-10.5%
O=C1C=C(c2ccccc2)OC2(CCCC2)O1	19.8%	67.3% (active)	61.2% (active)	-4.15%
COc1cc(C)c(C(=O)Oc2cc(C)c(C(=O)O)c(O)c2C)c(O)c1C	14.9%	73.8% (active)	70.7% (active)	-10.6%
Cc1nn(C)c(C)c1CN(Cc1nc(CCC(C)C)no1)C(C)C	20.7%	59.6% (active)	54.2% (active)	52.8% (active)
CCN1C(=O)c2cccc3c(NC(=O)c4ccc(S(=O)(=O)N(C)C)cc4)ccc1c23	39% (active)	47.9% (active)	46.2% (active)	-41.4%
O=C(c1ccccc1)c1cc(-c2ccccn2)c(N2CCOCC2)s1	-8.68%	68.3% (active)	63.4% (active)	0.02%
CS/C(=C\[N+](=O)[O-])Nc1ccc(OC(F)(F)F)cc1	42% (active)	83.9% (active)	84.6% (active)	9.63%
